Results taken from PubChem BioAssay (EPA / NIEHS).
“And” between values parts separate entries of the source, which are not always exact repeats. Identical values can stand only once. Results filed as inconclusive are left out. A structure can be active in one record and inactive in another. The source made the active and inactive calls. Rule for the calls, unless noted: active = hit-call score of the fitted dose curve at least 0.9, where 1 is the maximum; inactive = score below 0.9.

Tests used:
[1] = ATG_GAL4_TRANS: Attagene TRANS-FACTORIAL HepG2 Assay for GAL4 (Internal Marker) (AID 2282976; active = hit-call score of the fitted dose curve at least 0.9, where 1 is the maximum); conditions: HepG2 Attagene TRANS GAL4 internal marker reporter
Method in brief: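 Liver HepG2 line bearing multiplexed GAL4-UAS reporter constructs; 24 h chemical treatment. Transcripts were quantified as fluorescent fragments on capillary electrophoresis after RT-PCR and HpaI cut, with activity fitted upward from DMSO.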

[2] = molecular target: Glucocorticoid receptor (Homo sapiens) (UniProt P04150); test: ATG_GR_TRANS: Attagene TRANS-FACTORIAL HepG2 Assay for human Glucocorticoid Receptor (GR) (AID 2282978; active = hit-call score of the fitted dose curve at least 0.9, where 1 is the maximum;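 note: activators score as hits since higher reporter transcript over DMSO is fitted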); conditions: HepG2 Attagene TRANS GR reporter, mRNA transcription
Sequence of Glucocorticoid receptor (Homo sapiens) (P04150 whole entry, looked up, the tested form may be a part): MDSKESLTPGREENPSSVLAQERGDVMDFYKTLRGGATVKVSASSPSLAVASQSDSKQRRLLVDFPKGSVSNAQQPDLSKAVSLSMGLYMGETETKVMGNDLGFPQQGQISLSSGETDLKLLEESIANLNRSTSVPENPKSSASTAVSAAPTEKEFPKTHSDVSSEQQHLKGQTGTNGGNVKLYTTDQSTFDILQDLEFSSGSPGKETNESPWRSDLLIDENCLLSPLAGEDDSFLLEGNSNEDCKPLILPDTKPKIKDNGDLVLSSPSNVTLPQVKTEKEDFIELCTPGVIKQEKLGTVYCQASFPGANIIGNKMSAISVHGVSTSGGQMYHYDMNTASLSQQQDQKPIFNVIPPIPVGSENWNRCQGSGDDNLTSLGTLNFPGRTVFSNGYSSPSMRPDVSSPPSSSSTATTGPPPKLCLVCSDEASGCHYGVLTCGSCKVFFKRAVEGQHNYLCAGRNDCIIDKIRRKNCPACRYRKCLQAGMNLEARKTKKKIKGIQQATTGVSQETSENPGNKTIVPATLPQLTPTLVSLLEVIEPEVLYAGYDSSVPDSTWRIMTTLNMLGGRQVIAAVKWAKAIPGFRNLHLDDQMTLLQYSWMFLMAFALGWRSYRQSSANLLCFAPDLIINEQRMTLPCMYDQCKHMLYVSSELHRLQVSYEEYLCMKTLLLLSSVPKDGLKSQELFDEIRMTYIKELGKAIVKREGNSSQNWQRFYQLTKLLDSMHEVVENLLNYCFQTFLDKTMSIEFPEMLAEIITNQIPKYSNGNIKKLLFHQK
Method in brief: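 Fluorescent capillary-electrophoresis quantitation of reporter mRNA is the readout, taken 24 h after dosing human HepG2 cells carrying transiently transfected GAL4-UAS reporter units activated by chimeric NR-GAL4 fusions; activity scored as induction over DMSO.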

[3] = molecular target: Bile acid receptor (Homo sapiens) (UniProt Q96RI1); test: ATG_FXR_TRANS: Attagene TRANS-FACTORIAL HepG2 Assay for Farnesoid X Receptor (FXR) (AID 2282979; active = hit-call score of the fitted dose curve at least 0.9, where 1 is the maximum;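 note: hits raise reporter mRNA above DMSO so AC50 marks FXR activation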); conditions: HepG2 Attagene TRANS FXR-GAL4 reporter transcription
Sequence of Bile acid receptor (Homo sapiens) (Q96RI1 whole entry, looked up, the tested form may be a part): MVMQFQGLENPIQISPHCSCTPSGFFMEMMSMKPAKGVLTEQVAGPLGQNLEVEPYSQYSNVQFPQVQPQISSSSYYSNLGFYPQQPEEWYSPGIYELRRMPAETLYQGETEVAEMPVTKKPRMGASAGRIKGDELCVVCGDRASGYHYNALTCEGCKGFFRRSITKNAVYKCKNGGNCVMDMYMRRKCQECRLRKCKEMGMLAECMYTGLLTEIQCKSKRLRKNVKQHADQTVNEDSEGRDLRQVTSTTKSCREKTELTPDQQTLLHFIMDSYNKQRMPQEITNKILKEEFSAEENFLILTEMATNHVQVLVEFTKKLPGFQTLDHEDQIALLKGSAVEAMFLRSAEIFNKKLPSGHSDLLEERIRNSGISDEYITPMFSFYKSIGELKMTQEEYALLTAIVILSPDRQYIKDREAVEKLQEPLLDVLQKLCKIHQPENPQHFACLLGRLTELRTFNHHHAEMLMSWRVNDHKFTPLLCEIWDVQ
Method in brief: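 After 24 h chemical treatment of transfected HepG2 cells, GAL4-UAS reporter transcripts driven by an exogenous FXR-GAL4 fusion were measured by RT-PCR and capillary electrophoresis. Increases over DMSO were fitted.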

[4] = molecular target: Oxysterols receptor LXR-alpha (Homo sapiens) (UniProt Q13133); test: ATG_LXRa_TRANS: Attagene TRANS-FACTORIAL HepG2 Assay for human Liver X Receptor alpha (LXRa) (AID 2282980; active = hit-call score of the fitted dose curve at least 0.9, where 1 is the maximum); conditions: HepG2 Attagene TRANS reporter, LXRa transactivation
Sequence of Oxysterols receptor LXR-alpha (Homo sapiens) (Q13133 whole entry, looked up, the tested form may be a part): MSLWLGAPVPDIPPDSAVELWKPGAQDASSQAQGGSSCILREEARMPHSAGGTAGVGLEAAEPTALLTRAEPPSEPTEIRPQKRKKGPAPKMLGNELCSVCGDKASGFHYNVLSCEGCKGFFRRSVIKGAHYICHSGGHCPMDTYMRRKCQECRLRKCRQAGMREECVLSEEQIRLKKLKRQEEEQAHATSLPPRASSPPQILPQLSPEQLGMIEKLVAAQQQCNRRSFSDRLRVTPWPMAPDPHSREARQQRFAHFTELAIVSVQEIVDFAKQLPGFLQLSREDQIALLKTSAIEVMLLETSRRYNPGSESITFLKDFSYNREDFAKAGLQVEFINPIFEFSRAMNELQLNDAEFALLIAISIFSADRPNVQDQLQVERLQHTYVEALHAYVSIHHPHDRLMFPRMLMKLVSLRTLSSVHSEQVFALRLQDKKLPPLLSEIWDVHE
Method in brief: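 In this multiplexed TRANS system, compounds act on HepG2 cells carrying GAL4-UAS reporter units and a receptor-GAL4 fusion for 24 h. Induced reporter RNA is amplified, fluorescently labelled and sized by capillary electrophoresis, with DMSO as baseline.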

[5] = molecular target: Oxysterols receptor LXR-beta (Homo sapiens) (UniProt P55055); test: ATG_LXRb_TRANS: Attagene TRANS-FACTORIAL HepG2 Assay for human Liver X Receptor beta (LXRb) (AID 2282981; active = hit-call score of the fitted dose curve at least 0.9, where 1 is the maximum); conditions: HepG2 Attagene TRANS GAL4-LXRb reporter, mRNA
Sequence of Oxysterols receptor LXR-beta (Homo sapiens) (P55055 whole entry, looked up, the tested form may be a part): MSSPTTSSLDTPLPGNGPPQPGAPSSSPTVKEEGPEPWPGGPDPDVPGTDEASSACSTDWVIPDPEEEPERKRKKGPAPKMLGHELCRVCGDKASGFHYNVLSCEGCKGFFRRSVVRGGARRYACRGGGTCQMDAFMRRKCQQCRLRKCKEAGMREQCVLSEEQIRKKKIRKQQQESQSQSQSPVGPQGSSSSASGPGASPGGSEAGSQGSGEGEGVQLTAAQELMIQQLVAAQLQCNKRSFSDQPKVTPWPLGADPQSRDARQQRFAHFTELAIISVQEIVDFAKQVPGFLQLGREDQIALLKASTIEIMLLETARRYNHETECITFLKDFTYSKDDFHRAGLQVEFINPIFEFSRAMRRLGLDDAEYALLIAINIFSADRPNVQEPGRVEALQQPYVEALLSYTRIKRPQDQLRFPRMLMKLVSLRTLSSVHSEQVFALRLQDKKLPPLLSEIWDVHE
Method in brief: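 After 24 h chemical treatment of transfected HepG2 cells carrying exogenous NR-Gal4 chimeras, reporter mRNA was quantified by fluorescent RT-PCR and capillary electrophoresis; activity taken as increase over DMSO controls.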

[6] = molecular target: Hepatocyte nuclear factor 4-alpha (Homo sapiens) (UniProt P41235); test: ATG_HNF4a_TRANS: Attagene TRANS-FACTORIAL HepG2 Assay for human Hepatocyte Nuclear Factor 4 alpha (HNF4a) (AID 2282982; active = hit-call score of the fitted dose curve at least 0.9, where 1 is the maximum); conditions: HepG2 HNF4a transactivation reporter, mRNA readout
Sequence of Hepatocyte nuclear factor 4-alpha (Homo sapiens) (P41235 whole entry, looked up, the tested form may be a part): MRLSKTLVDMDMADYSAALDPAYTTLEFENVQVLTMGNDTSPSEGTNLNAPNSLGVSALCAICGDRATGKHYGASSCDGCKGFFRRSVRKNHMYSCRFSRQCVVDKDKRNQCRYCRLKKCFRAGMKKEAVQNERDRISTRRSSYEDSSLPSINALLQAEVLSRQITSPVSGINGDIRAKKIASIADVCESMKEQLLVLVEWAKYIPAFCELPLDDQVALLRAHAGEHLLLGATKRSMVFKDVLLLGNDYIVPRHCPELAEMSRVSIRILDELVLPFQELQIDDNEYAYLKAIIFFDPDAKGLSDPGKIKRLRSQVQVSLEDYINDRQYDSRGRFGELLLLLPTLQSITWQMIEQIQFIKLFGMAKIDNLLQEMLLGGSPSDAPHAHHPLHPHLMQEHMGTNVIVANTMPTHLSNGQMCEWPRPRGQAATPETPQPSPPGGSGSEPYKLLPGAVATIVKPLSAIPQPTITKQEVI
Method in brief: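 Activity of an exogenous HNF4a–Gal4 fusion scored as induced GAL4-UAS reporter transcripts after 24 h chemical exposure of transfected human HepG2 cells. Read-out via RT-PCR with 6-FAM labelling and capillary electrophoresis; rise over DMSO baseline.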

[7] = ATG_M_06_TRANS: Attagene TRANS-FACTORIAL HepG2 Assay for M06 Transcription Factor (Internal Marker) (AID 2282983; active = hit-call score of the fitted dose curve at least 0.9, where 1 is the maximum); conditions: HepG2 Attagene TRANS M06 internal marker reporter
Method in brief: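 Multi-reporter-transfected HepG2, 24 h treatment; reporter transcripts quantified via RT-PCR, primer-extension labelling and CE. DMSO-normalized gain-of-signal fit.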

[8] = ATG_M_32_TRANS: Attagene TRANS-FACTORIAL HepG2 Assay for M32 Transcription Factor (Internal Marker) (AID 2282984; active = hit-call score of the fitted dose curve at least 0.9, where 1 is the maximum); conditions: HepG2 Attagene TRANS M32 internal marker reporter
Method in brief: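 Internal background reporter in transfected HepG2: after 24 h chemical exposure, RNA reverse-transcribed, reporter cDNA amplified, fluorescently labelled and HpaI-cut, then sized by capillary electrophoresis. Gain of signal fitted against DMSO control.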

[9] = molecular target: Nuclear receptor subfamily 4 group A member 2 (Homo sapiens) (UniProt P43354); test: ATG_NURR1_TRANS: Attagene TRANS-FACTORIAL HepG2 Assay for human Nuclear Receptor Related Protein 1 (NURR1) (AID 2282985; active = hit-call score of the fitted dose curve at least 0.9, where 1 is the maximum); conditions: HepG2 Attagene TRANS reporter, mRNA readout
Sequence of Nuclear receptor subfamily 4 group A member 2 (Homo sapiens) (P43354 whole entry, looked up, the tested form may be a part): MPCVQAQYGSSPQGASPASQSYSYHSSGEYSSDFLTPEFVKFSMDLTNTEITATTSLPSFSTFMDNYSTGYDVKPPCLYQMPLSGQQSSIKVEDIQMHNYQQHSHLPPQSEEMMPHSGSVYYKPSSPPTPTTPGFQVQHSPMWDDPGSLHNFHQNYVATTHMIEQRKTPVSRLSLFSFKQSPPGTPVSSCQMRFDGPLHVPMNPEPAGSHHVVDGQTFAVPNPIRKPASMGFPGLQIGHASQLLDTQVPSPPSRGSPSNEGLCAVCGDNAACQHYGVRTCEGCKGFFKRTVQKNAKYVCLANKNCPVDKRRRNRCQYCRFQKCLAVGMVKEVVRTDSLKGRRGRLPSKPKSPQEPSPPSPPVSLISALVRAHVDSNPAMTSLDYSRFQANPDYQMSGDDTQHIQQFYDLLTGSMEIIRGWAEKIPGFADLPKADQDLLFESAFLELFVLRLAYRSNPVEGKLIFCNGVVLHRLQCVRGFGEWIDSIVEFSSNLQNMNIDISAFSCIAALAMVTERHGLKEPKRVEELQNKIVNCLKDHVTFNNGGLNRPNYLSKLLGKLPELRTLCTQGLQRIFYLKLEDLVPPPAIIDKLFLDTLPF
Method in brief: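 Reporter transcript induction, measured by RT-PCR with fluorescent labelling, HpaI digestion and capillary electrophoresis, after 24 hr dosing of human HepG2 cells transiently expressing an exogenous NR-Gal4 fusion with GAL4-UAS-driven reporters; DMSO as baseline.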

[10] = molecular target: Transcriptional activator Myb (Homo sapiens) (UniProt P10242); test: ATG_Myb_CIS: Attagene CIS-FACTORIAL HepG2 Assay for human Myeloblastosis (Myb) Proto-Oncogene Transcription Factor (AID 2282986); conditions: HepG2 Attagene CIS-FACTORIAL Myb reporter transcription; actives raise or lower the signal
Sequence of Transcriptional activator Myb (Homo sapiens) (P10242 whole entry, looked up): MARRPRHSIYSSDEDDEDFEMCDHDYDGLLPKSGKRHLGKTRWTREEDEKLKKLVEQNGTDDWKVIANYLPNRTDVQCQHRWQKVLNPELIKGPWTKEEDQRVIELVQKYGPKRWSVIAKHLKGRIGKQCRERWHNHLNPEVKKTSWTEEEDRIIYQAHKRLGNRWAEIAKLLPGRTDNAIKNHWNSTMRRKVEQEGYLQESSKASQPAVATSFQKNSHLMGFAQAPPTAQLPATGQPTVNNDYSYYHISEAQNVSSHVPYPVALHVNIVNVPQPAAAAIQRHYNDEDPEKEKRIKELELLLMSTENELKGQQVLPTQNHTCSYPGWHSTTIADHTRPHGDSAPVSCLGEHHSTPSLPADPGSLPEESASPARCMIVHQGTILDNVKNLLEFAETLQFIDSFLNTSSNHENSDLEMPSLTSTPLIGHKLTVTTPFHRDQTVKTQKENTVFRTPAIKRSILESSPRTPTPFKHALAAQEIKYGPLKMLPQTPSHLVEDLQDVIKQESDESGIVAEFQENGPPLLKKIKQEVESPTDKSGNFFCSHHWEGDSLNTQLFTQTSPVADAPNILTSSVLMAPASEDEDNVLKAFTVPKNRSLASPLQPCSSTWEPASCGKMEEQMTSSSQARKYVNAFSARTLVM
Method in brief: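 Reporter transcript levels, quantified by fluorescent RT-PCR and capillary electrophoresis, serve as the read-out. Transfected HepG2 cells carrying cis-promoter reporter units are dosed for 24 hours, and curves are fitted bidirectionally against DMSO controls.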

[11] = molecular target: Nuclear respiratory factor 1 (Homo sapiens) (UniProt Q16656); test: ATG_NRF1_CIS: Attagene CIS-FACTORIAL HepG2 Assay for human Nuclear Respiratory Factor 1 (NRF1) Orphan Gene (AID 2282987); conditions: HepG2 NRF1 cis-element reporter, Attagene multiplex; actives raise or lower the signal
Sequence of Nuclear respiratory factor 1 (Homo sapiens) (Q16656 whole entry, looked up): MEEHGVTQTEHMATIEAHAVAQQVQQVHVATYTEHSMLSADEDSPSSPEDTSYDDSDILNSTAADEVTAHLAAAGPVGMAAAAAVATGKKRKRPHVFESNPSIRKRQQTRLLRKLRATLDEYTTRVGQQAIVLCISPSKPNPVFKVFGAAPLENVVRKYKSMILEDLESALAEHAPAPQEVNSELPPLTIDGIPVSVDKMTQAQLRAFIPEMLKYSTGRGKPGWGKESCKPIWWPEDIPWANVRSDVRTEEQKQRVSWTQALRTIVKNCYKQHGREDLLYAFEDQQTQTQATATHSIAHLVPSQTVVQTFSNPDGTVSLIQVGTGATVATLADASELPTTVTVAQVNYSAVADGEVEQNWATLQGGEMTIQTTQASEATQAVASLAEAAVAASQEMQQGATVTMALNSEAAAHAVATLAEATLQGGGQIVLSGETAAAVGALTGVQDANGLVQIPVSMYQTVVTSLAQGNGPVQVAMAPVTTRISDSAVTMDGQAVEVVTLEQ
Method in brief: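 Multiplexed cis-reporter assay, HepG2 cells, 24 h treatment. Total RNA → oligo(dT) RT → PCR with reporter-specific primers → 6-FAM primer extension → HpaI cut → CE. Bidirectional fit vs DMSO.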

[12] = ATG_NFI_CIS: Attagene CIS-FACTORIAL HepG2 Assay for human Nuclear Factor I (NFI) (AID 2282989); conditions: HepG2 cis-regulatory reporter, NFI response element transcription; actives raise or lower the signal
Method in brief: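 Read-out: reporter mRNA via RT-PCR plus capillary electrophoresis with fluorescence detection. Transiently transfected HepG2 (endogenous TF activity on cis promoters), 24 h compound exposure; gain or loss of signal fitted against DMSO.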

[13] = molecular target: Myc proto-oncogene protein (Homo sapiens) (UniProt P01106); test: ATG_Myc_CIS: Attagene CIS-FACTORIAL HepG2 Assay for human Myelocytomatosis (Myc) Proto-Oncogene Transcription Factor (AID 2282990); conditions: HepG2, Attagene cis-reporter transcription factor activity; actives raise or lower the signal
Method in brief: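 After 24 h chemical treatment of HepG2 cells carrying multiplexed cis-regulated reporter constructs, reporter transcripts quantified by RT-PCR and capillary electrophoresis of fluorescent fragments. Gain or loss fitted against DMSO baseline.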

[14] = ATG_NF_kB_CIS: Attagene CIS-FACTORIAL HepG2 Assay for human Nuclear Factor Kappa B (NF-kB) (AID 2282991); conditions: HepG2 Attagene cis-factorial NF-kB reporter mRNA; actives raise or lower the signal
Method in brief: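 Transient MRTU transfection of human HepG2 liver cells → 24 h chemical exposure → total RNA, oligo(dT) RT → PCR, 6-FAM primer extension, HpaI digest 2 h 37 C → CE fragment analysis. Bidirectional fitting, DMSO negative control.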

[15] = ATG_NRF2_ARE_CIS: Attagene CIS-FACTORIAL HepG2 Assay for human Nuclear Factor Erythroid 2 Related Factor 2 (NFR2) response to Antioxidant Response Elements (ARE) (AID 2282992); conditions: HepG2 Attagene ARE/NRF2 reporter, transcription factor activity; actives raise or lower the signal;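 for AC50: reporter mRNA level measured by RT-PCR and capillary electrophoresis fluorescence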
Method in brief: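 Fluorescence intensity of reporter-specific cDNA fragments, separated by capillary electrophoresis, reflects mRNA induction in transfected HepG2 cells at 24 h. Activity is fitted bidirectionally, DMSO serving as baseline.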

[16] = ATG_Oct_MLP_CIS: Attagene CIS-FACTORIAL HepG2 Assay for human Octamer-Binding Transcription Factor (Oct) (AID 2282993); conditions: HepG2 Attagene cis-factorial Oct reporter, mRNA; actives raise or lower the signal
Method in brief: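 Read-out: reporter mRNA via RT-PCR plus capillary electrophoresis of 6-FAM-labelled fragments. Transiently transfected HepG2, 24 h exposure, endogenous TF activity on cis elements. Gain or loss of signal fitted relative to DMSO.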

[17] = BSK_3C_TissueFactor: BioMAP Diversity Plus: 3C Assay for Tissue Factor Biomarker Activity (AID 2282997); conditions: BioMAP 3C HUVEC, tissue factor biomarker readout; actives raise or lower the signal
Method in brief: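 In this endothelial system, HUVEC are treated for 24 h and Tissue Factor is assessed by ELISA, normalised to DMSO.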

[18] = BSK_3C_uPAR: BioMAP Diversity Plus: 3C Assay for Urokinase-type plasminogen activator receptor (uPAR) Biomarker Activity (AID 2282998); conditions: BioMAP 3C HUVEC, uPAR biomarker ELISA; actives raise or lower the signal
Method in brief: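 HUVEC primary cells; 24 h post-dose; uPAR by ELISA; gain or loss of signal fitted bidirectionally vs DMSO baseline.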

[19] = molecular target: Estrogen-related receptor gamma (Homo sapiens) (UniProt P62508); test: ATG_ERRg_TRANS: Attagene TRANS-FACTORIAL HepG2 Assay for human Estrogen-Related Receptor gamma (ERRg) (AID 2282977; active = hit-call score of the fitted dose curve at least 0.9, where 1 is the maximum;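 note: hits increase reporter signal over DMSO so potencies reflect activators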); conditions: HepG2 Attagene TRANS reporter, ERRg transactivation
Sequence of Estrogen-related receptor gamma (Homo sapiens) (P62508 whole entry, looked up, the tested form may be a part): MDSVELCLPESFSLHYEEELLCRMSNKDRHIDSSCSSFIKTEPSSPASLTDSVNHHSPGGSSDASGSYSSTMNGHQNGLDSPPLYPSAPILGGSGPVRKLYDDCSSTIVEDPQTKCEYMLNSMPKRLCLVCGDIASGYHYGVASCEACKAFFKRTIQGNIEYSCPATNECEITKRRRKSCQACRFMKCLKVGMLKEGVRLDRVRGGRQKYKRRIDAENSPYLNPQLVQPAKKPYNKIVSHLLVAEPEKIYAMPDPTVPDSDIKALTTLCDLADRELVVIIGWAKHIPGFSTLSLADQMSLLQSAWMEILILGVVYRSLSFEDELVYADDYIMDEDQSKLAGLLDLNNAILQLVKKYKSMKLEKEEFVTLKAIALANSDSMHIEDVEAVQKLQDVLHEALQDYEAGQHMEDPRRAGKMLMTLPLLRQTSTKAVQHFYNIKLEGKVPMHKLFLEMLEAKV
Method in brief: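 Exogenous NR-Gal4 chimera activity measured as reporter transcript induction after 24 h in transiently transfected HepG2 cells. RNA reverse-transcribed, PCR-amplified, 6-FAM-labelled and resolved by capillary electrophoresis; increase over DMSO baseline.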

[20] = molecular target: Cellular tumor antigen p53 (Homo sapiens) (UniProt P04637); test: ATG_p53_CIS: Attagene CIS-FACTORIAL HepG2 Assay for human p53 Transcription Factor (AID 2282994); conditions: HepG2 p53 cis-element reporter, Attagene mRNA; actives raise or lower the signal
Method in brief: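 Transiently transfected HepG2 (multiple cis reporter transcription units); exposure 24 h; reporter RNA via RT-PCR, 6-FAM extension, 2 h HpaI digest at 37 C, CE detection; DMSO baseline.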

Measured: AC50

N#CC(CCc1ccc(Cl)cc1)(Cn1cncn1)c1ccccc1 (centres undefined)
active: [15] 10.3 µM
not listed: [1] | [4] | [7] | [9] | [13] | [20]
inactive: all other assays above

COC(=O)C(C)Oc1ccc(Oc2ccc(Cl)cc2Cl)cc1 (centres undefined)
active: [18] 25.7 µM and 20 µM and 13.3 µM
not listed: [1] | [13] | [20]
inactive: all other assays above

N#Cc1nn(-c2c(Cl)cc(C(F)(F)F)cc2Cl)c(N)c1S(=O)C(F)(F)F (centres undefined)
inactive: [1] | [19] | [3] | [4] | [5] | [6] | [7] | [8] | [10] | [11] | [12] | [15] | [16] | [17]
active: [4] 18.5 µM | [5] 11.7 µM | [15] 5.51 µM | [16] 10.2 µM | [18] 22 µM

COC(=O)c1ccccc1C(=O)OC
not listed: [1] | [6] | [7] | [9] | [13] | [20]
inactive: all other assays above

OC(c1ccc(Cl)cc1)(c1cncnc1)c1ccccc1Cl (centres undefined)
inactive: [1] | [19] | [2] | [4] | [5] | [6] | [7] | [8] | [9] | [10] | [11] | [12] | [15] | [16] | [20] | [17]
active: [15] 12.8 µM | [16] 26.3 µM | [18] 17.4 µM

COc1nc(C)nc(NC(=O)NS(=O)(=O)c2ccccc2CCC(F)(F)F)n1
inactive: [19] | [2] | [3] | [4] | [5] | [6] | [7] | [8] | [9] | [10] | [11] | [12] | [14] | [15] | [16] | [17] | [18]
active: [15] 16.7 µM and 31.3 µM
